Activity calls are given as the source filed them.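 How the source made its calls: active means visually confirmed hit in the image check and inhibition above 20%; inconclusive means visually confirmed hit but inhibition not above 20%; inactive means no visual hit in the image check.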
Experiment: inhibitors of E-selectin induction by TNFa, primary screen, imaging, HUVEC, immunofluorescence, MLSMR starter and 10KST1 sets (AID 487);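 on inhibition: signal is fraction of cell area covered by stained E-selectin grains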;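 on nuclei count: 100% = median nuclei count of all wells on the same plate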
Details: HUVEC TNFalpha-induced E-selectin immunofluorescence imaging, at 2 µM; inhibition: stronger effect = higher value; nuclei count: measured here: cell number, toxicity

Structure (SMILES) | inhibition | nuclei count
O=C1CCC(C(=O)N(Cc2ccco2)C2(C(=O)NC3CCCC3)CCCCC2)N1 (stereo not drawn) | -39.9% (inactive) | 139%
O=C(NC1CCCCCCC1)C1CCN(c2nc3ccccc3o2)CC1 | -34.9% (inactive) | 116%
COc1ccccc1N1CCN(c2cc(N3CCCC3)nc(C)n2)CC1 | -60.1% (inactive) | 136%
CCN(CC(=O)Nc1ccc2c(c1)OCCO2)Cc1cc(=O)oc2cc(C)c(C)cc12 | -2.6% (inactive) | 119%
Cc1ccc2cc(C(c3nnnn3C3CCCC3)N3CCN(c4ccc(F)cc4)CC3)c(=O)[nH]c2c1 (stereo not drawn) | -31.9% (inactive) | 130%
COc1ccccc1N1CCN(C(=O)c2cc(-c3ccc(Cl)c(Cl)c3)on2)CC1 | -17.9% (inactive) | 102%
COC(=O)c1sc(S(=O)(=O)N2CCN(c3ccccc3)CC2)c(C(=O)OC)c1C | -151% (inactive) | 117%
Cc1cc(NC(=O)CSc2nc(C3CCCCC3)nc3ccccc23)no1 | -10.7% (inactive) | 106%
COc1ccc(Cl)c(NC(=O)NCCN2CCN(c3ccccc3)CC2)c1 | -12.8% (inactive) | 119%
Cc1ccc(S(=O)(=O)N2CCN(C(=O)N3CCOCC3)C2c2ccc(N(C)C)cc2)cc1 (stereo not drawn) | -44.5% (inactive) | 121%
CCOC(=O)c1c(N)c(C#N)nn1-c1ccccc1C(=O)OC | -41.6% (inactive) | 101%
Cc1cc(C)n(C(C)n2nc(C)cc2C)n1 | -37% (inactive) | 68%
CCCCCCn1c(CN2CCCC(C)C2)nc2c1c(=O)n(C)c(=O)n2C (stereo not drawn) | -46.9% (inactive) | 114%
Cc1cccc(NC(=O)c2ccc(S(=O)(=O)N(C)C)cc2)n1 | -126% (inactive) | 94.4%
Cn1cnnc1Sc1nc2c(c(=O)n(C)c(=O)n2C)n1Cc1ccccc1Cl | -73.3% (inactive) | 123%
COC(=O)Nc1ccc(S(=O)(=O)N2CCCCCC2)cc1 | -61.6% (inactive) | 127%
Cc1cc(=O)c2n(Cc3ccccc3Cl)nc[n+]2[nH]1 | -111% (inactive) | 120%
Cn1c(=O)[nH]c(=O)c2c1nc(Br)n2CCCSc1nc2ccccc2o1 | -8.4% (inactive) | 100%
Cc1ccc(C(=O)Nc2c(C(=O)N3CCOCC3)cnn2-c2ccccc2)cc1 | -6.5% (inactive) | 105%
COc1ccc(C(=O)NCCC(C)C)cc1S(=O)(=O)N1CCOCC1 | 25.8% (inactive) | 109%

Structure (SMILES) | inhibition | nuclei count
O=C(NC1=NCCS1)c1ccc2c(c1)C(=O)N(Cc1ccco1)C2=O | -60.7% (inactive) | 111%
CCN(C(=O)c1cccs1)c1nnc(-c2ccncc2)s1 | -80% (inactive) | 115%
O=C(c1nn2cccnc2c1Cl)N1CCN(c2ccccc2)CC1 | -45.6% (inactive) | 94.5%
CC12CCC(C(=O)N3CCN(C(=O)C45CCC(C)(C(=O)O4)C5(C)C)CC3)(OC1=O)C2(C)C | -42.4% (inactive) | 140%
CSc1nnc(-c2ccccc2)n1C | -16.6% (inactive) | 108%
O=C(COC(=O)c1ccccc1C(=O)c1ccccc1)c1ccco1 | 4% (inactive) | 113%
CN(CC(=O)Nc1cccnc1)S(=O)(=O)c1cc(Cl)ccc1Cl | -44.8% (inactive) | 98.2%
O=C(CSc1n[nH]c(=O)[nH]c1=O)c1ccccc1 | -33.2% (inactive) | 99.8%
O=C(NCCCN1CCN(c2cccc(Cl)c2)CC1)c1ccc(N2CCCC2=O)cc1 | 46.9% (inactive) | 105%
CCN1C(=O)/C(=C/N(C)c2ccccc2)OC1=S | 34.8% (inactive) | 93.7%
Cc1nnc(SCC(=O)NCc2ccc3c(c2)OCO3)s1 | -57% (inactive) | 106%
Cc1cccc(NC(=O)CCCCCN2C(=O)c3ccccc3C2=O)n1 | -68.6% (inactive) | 167%
COc1ccc(-n2nc3cc(C)c(N)c(Br)c3n2)cc1 | -17.3% (inactive) | 83.5%
Cc1ccc(S(=O)(=O)N(CC(=O)N2CCC(C(N)=O)CC2)Cc2ccc(F)cc2)cc1 | 34.4% (inactive) | 110%
Cc1ccc(-n2c(C)cc3c2CCCC3=O)cc1 | -29.8% (inactive) | 118%
CC1CCCCC1NC(=O)COc1ccc(-n2cnnn2)cc1 (stereo not drawn) | -175% (inactive) | 108%
CSc1ccccc1NC(=O)CN(c1ccccc1)S(=O)(=O)N(C)C | 4.1% (inactive) | 140%
O=C(C1CCCO1)N1CCN(S(=O)(=O)c2ccccc2)CC1 (stereo not drawn) | -28.4% (inactive) | 102%
O=C(Nc1ccc2oc(=O)ccc2c1)c1cccnc1 | 1.2% (inactive) | 91.9%

From PubChem BioAssay
